Test [1] can be described thus: BSK_3C_VCAM1: BioMAP Diversity Plus: 3C Assay for Vascular cell adhesion molecule 1 (VCAM1) Biomarker Activity (AID 2282999). Conditions: BioMAP 3C HUVEC, VCAM1 ELISA, cytokine-stimulated; actives raise or lower the signal. A digest of the protocol:
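Activity fitted in both directions relative to DMSO, with ELISA measurement of the surface marker on primary HUVEC (3C) at 24 h post-treatment; parallel SRB staining (0.1% SRB, TCA-fixed, 560 nm) flagged overt cytotoxicity.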

A short description of test [2]: BSK_4H_Eotaxin3: BioMAP Diversity Plus: 4H Assay for Eotaxin 3 Biomarker Activity (AID 2283000).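 As to outcome: CCL26 protein level quantified by ELISA in parallel with SRB cytotoxicity check.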 Conditions: primary human endothelial cells (HUVEC); actives raise or lower the signal. A digest of the protocol: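 Endothelial primary cells (human umbilical vein) exposed to compound for 24 h. ELISA detection of Eotaxin-3.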
Test [3] addresses human Peroxisome Proliferator-activated Receptor delta (PPARd), PPARD (gene 5467) (UniProt Q03181). Kind of test: ATG_PPARd_TRANS: Attagene TRANS-FACTORIAL HepG2 Assay for human Peroxisome Proliferator-activated Receptor delta (PPARd) (AID 2283002; active = hit-call score of the fitted dose curve at least 0.9, where 1 is the maximum). The gist of the method: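 Transient HepG2 transfection (multiple GAL4-UAS RTUs, chimeric receptor-Gal4); 24 h dosing; total RNA → oligo(dT) RT → PCR → 6-FAM primer extension → HpaI cut → CE. Positive direction vs DMSO.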

Read-out in test [4]: Intercellular Adhesion Molecule 1 (ICAM1), ICAM1 (gene 3383)
Kind of test: BSK_3C_ICAM1: BioMAP Diversity Plus: 3C Assay for Intercellular Adhesion Molecule 1 (ICAM1) Biomarker Activity (AID 2283003). Conditions: primary human endothelial cells (HUVEC); actives raise or lower the signal. A digest of the protocol: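 Using DMSO as baseline, bidirectional curve fitting was applied to ICAM-1 ELISA signals from HUVEC in the 3C system, measured 24 h after compound addition.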

A short description of test [5]: BSK_3C_Proliferation: Cell Proliferation Assessment in the BioMAP Diversity Plus: 3C Assay (AID 2283006).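 As to AC50: potency may reflect either rise or fall in cell number versus DMSO.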 The conditions noted are these: primary human endothelial cells (HUVEC). The gist of the method: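 Measured here: sulforhodamine B (0.1%) staining of TCA-fixed sub-confluent umbilical vein endothelial cultures 48 h post-dosing, absorbance 560 nm. DMSO served as negative control and baseline; both signal gain and loss were modelled.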

Test [6] concerns the target Peroxisome proliferator-activated receptor gamma (Homo sapiens) (UniProt P37231). Kind of test: ATG_PPARg_TRANS: Attagene TRANS-FACTORIAL HepG2 Assay for human Peroxisome Proliferator-activated Receptor-gamma (PPARg) (AID 2283007; active = hit-call score of the fitted dose curve at least 0.9, where 1 is the maximum). The gist of the method:
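Chimeric NR-Gal4 transactivation is measured in transiently transfected HepG2 cells by reporter mRNA induction at 24 h. Detection uses RT-PCR with fluorescent labelling and capillary electrophoresis; DMSO defines baseline.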

Test [7] has as its target Nuclear receptor subfamily 1 group I member 2 (Homo sapiens) (UniProt O75469). Kind of test: ATG_PXR_TRANS: Attagene TRANS-FACTORIAL HepG2 Assay for human Pregnane X Receptor (PXR) (AID 2283008; active = hit-call score of the fitted dose curve at least 0.9, where 1 is the maximum). A digest of the protocol:
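Multiplexed TRANS reporter panel in HepG2; this component tracks PXR-Gal4-driven reporter mRNA after 24 h dosing, measured by RT-PCR with capillary electrophoresis fluorescence, fitted against DMSO.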

Test [8] concerns the target human RAR-related Orphan Receptor beta (RORb), RORB (gene 6096) (UniProt Q92753). Description: ATG_RORb_TRANS: Attagene TRANS-FACTORIAL HepG2 Assay for human RAR-related Orphan Receptor beta (RORb) (AID 2283010; active = hit-call score of the fitted dose curve at least 0.9, where 1 is the maximum). A digest of the protocol: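 Multiplexed transcription-factor reporter assay: HepG2 cells transiently carrying NR-Gal4/GAL4-UAS constructs, 24 h treatment, mRNA quantified by RT-PCR plus capillary electrophoresis fluorescence; activity scored as induction over DMSO.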

Test [9] concerns the target human RAR-related Orphan Receptor gamma (RORg), RORC (gene 6097) (UniProt P51449). Description: ATG_RORg_TRANS: Attagene TRANS-FACTORIAL HepG2 Assay for human RAR-related Orphan Receptor gamma (RORg) (AID 2283011; active = hit-call score of the fitted dose curve at least 0.9, where 1 is the maximum). A digest of the protocol: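 Activity is scored as increase in GAL4-UAS reporter mRNA over DMSO, detected by fluorescent RT-PCR and capillary electrophoresis in HepG2 cells transiently expressing a RORg-Gal4 chimera, 24 h after dosing.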

The target in test [10] is Retinoic acid receptor RXR-alpha (Homo sapiens) (UniProt P19793). Description: ATG_RXRa_TRANS: Attagene TRANS-FACTORIAL HepG2 Assay for human Retinoid X Receptor alpha (RXRa) (AID 2283012; active = hit-call score of the fitted dose curve at least 0.9, where 1 is the maximum). A digest of the protocol: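 Chimeric NR-GAL4 trans-activation in HepG2, 24 h treatment; reporter transcripts quantified by fluorescence on capillary electrophoresis, analysed for upward change from DMSO.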
Chain of Retinoic acid receptor RXR-alpha (Homo sapiens) (P19793 whole entry, looked up, the tested form may be a part): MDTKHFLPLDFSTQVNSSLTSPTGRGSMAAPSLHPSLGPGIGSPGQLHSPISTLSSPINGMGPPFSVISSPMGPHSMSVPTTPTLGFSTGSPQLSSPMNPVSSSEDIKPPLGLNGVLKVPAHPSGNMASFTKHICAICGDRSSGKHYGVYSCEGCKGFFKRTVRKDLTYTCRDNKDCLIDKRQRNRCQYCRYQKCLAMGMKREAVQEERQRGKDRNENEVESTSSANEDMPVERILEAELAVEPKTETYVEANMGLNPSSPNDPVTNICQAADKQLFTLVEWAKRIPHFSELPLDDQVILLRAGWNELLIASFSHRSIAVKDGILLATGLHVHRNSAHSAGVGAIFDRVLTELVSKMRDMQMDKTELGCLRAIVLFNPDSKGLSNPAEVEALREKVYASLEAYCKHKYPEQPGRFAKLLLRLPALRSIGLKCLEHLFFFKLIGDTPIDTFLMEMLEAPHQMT

Test [11] concerns the target human Retinoid X Receptor beta (RXRb), RXRB (gene 6257) (UniProt P28702). Description: ATG_RXRb_TRANS: Attagene TRANS-FACTORIAL HepG2 Assay for human Retinoid X Receptor beta (RXRb) (AID 2283013; active = hit-call score of the fitted dose curve at least 0.9, where 1 is the maximum). A digest of the protocol:
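After a 24 h incubation with test chemical, transfected HepG2 cells carrying NR-Gal4 fusions and GAL4-UAS reporter transcription units yield RNA whose reporter cDNA is FAM-labelled, HpaI-cut and sized by capillary electrophoresis; increases over DMSO are scored.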

Read-out in test [12]: E-selectin (Homo sapiens) (UniProt P16581)
Description: BSK_3C_Eselectin: BioMAP Diversity Plus: 3C Assay for Eselectin Biomarker Activity (AID 2283015).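 As to outcome: cell surface E-selectin protein quantified by ELISA 24 h after dosing.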 The conditions noted are these: primary human endothelial cells (HUVEC); actives raise or lower the signal. A digest of the protocol:
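Human vascular endothelium from umbilical vein is exposed to test chemicals for 24 h. E-selectin levels are read by ELISA and compared with DMSO controls.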

Read-out in test [13]: Interleukin-1 alpha (IL1a), IL1A (gene 3552)
Kind of test: BSK_BE3C_IL1a: BioMAP Diversity Plus: BE3C Assay for Interleukin-1 alpha (IL1a) Biomarker Activity (AID 2283016). Conditions: primary human bronchial epithelial cells; actives raise or lower the signal. A digest of the protocol: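 Measured in human lung primary bronchial epithelial cells: IL-1a by ELISA at 24 h after dosing, with bidirectional fitting against DMSO.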

Read-out in test [14]: Monocyte Chemoattractant Protein-1 (MCP1), CCL2 (gene 6347)
Kind of test: BSK_3C_MCP1: BioMAP Diversity Plus: 3C Assay for Monocyte Chemoattractant Protein-1 (MCP1) Biomarker Activity (AID 2283017). Conditions: primary human endothelial cells (HUVEC); actives raise or lower the signal. The gist of the method: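 Endothelial cells from human umbilical vein are dosed with chemical, cultured 24 h, then assayed for MCP-1 by ELISA; both increases and decreases are modelled against DMSO controls.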

Read-out in test [15]: Monocyte Chemoattractant Protein-1 (MCP1), CCL2 (gene 6347)
Kind of test: BSK_4H_MCP1: BioMAP Diversity Plus: 4H Assay for Monocyte Chemoattractant Protein-1 (MCP1) Biomarker Activity (AID 2283018). The conditions noted are these: primary human endothelial cells (HUVEC); actives raise or lower the signal. The gist of the method: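 Primary human umbilical vein endothelium is exposed to chemical for 24 h before MCP-1 is assayed by ELISA. Concentration-response fitted bidirectionally relative to DMSO.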

The target in test [16] is Retinoic acid receptor alpha (Homo sapiens) (UniProt P10276). Kind of test: ATG_RARa_TRANS: Attagene TRANS-FACTORIAL HepG2 Assay for human Retinoic Acid Receptor alpha (RARa) (AID 2283005; active = hit-call score of the fitted dose curve at least 0.9, where 1 is the maximum;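 as to AC50: potency for increased reporter signal meaning RARa activation over DMSO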). The gist of the method: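 Reporter transcripts, measured by RT-PCR with fluorescent labeling and capillary electrophoresis after 24 h dosing, reflect activity of an exogenous human RARa–GAL4 fusion in transiently transfected HepG2. Fitted for increase relative to DMSO.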
Chain of Retinoic acid receptor alpha (Homo sapiens) (P10276 whole entry, looked up, the tested form may be a part): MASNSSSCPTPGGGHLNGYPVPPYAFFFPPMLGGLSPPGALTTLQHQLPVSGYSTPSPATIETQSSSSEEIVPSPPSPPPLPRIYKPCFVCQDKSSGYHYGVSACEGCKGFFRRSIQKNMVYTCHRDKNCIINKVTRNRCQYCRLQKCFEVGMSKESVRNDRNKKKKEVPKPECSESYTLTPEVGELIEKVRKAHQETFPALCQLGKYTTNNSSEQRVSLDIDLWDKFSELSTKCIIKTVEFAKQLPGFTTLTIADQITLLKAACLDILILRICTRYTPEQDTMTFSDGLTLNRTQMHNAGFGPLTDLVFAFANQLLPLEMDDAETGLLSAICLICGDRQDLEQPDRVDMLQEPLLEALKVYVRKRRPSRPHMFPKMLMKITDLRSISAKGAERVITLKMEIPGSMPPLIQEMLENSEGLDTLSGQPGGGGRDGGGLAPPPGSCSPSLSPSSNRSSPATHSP

Test [17] deals with human Peroxisome Proliferator-activated Receptor alpha (PPARa), PPARA (gene 5465) (UniProt Q07869). Kind of test: ATG_PPARa_TRANS: Attagene TRANS-FACTORIAL HepG2 Assay for human Peroxisome Proliferator-activated Receptor alpha (PPARa) (AID 2283001; active = hit-call score of the fitted dose curve at least 0.9, where 1 is the maximum). A digest of the protocol:
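Transfected HepG2 cells treated with test chemical for 24 h. RNA isolated, reverse-transcribed with oligo(dT), PCR-amplified, FAM-labelled and HpaI-digested. Fragments sized by capillary electrophoresis; gain-of-signal fit relative to DMSO.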

In test [18] the target is human Thyroid Receptor alpha (THRa1), THRA (gene 7067) (UniProt P10827). Description: ATG_THRa1_TRANS: Attagene TRANS-FACTORIAL HepG2 Assay for human Thyroid Receptor alpha (THRa1) (AID 2283014; active = hit-call score of the fitted dose curve at least 0.9, where 1 is the maximum). A digest of the protocol:
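First, HepG2 cells receive multiple GAL4-UAS reporter units and the chimeric receptor. They are then dosed for 24 h, after which RNA is reverse-transcribed, amplified, labelled, HpaI-cut and sized by capillary electrophoresis; gain relative to DMSO is scored.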

Test [19] has as its target human Retinoic Acid Receptor beta (RARb), RARB (gene 5915) (UniProt P10826). Kind of test: ATG_RARb_TRANS: Attagene TRANS-FACTORIAL HepG2 Assay for human Retinoic Acid Receptor beta (AID 2283004; active = hit-call score of the fitted dose curve at least 0.9, where 1 is the maximum). The gist of the method:
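HepG2, transient MRTU transfection, NR–Gal4 chimera, 24 h treatment; RT-PCR plus CE fluorescence detection of reporter mRNA; gain of signal vs DMSO.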

Test [20] addresses human Retinoic Acid Receptor gamma (RARg), RARG (gene 5916) (UniProt P13631). Kind of test: ATG_RARg_TRANS: Attagene TRANS-FACTORIAL HepG2 Assay for human Retinoic Acid Receptor gamma (RARg) (AID 2283009; active = hit-call score of the fitted dose curve at least 0.9, where 1 is the maximum). The gist of the method:
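Gain-of-signal relative to DMSO is reported from fluorescent capillary electrophoresis of RT-PCR reporter products. These came from HepG2 cells expressing transfected RARg-GAL4 chimeras with UAS reporters, harvested 24 h after dosing.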

Results filed as inconclusive are left out. Calls of active or inactive are those of the source. The calls were made as follows, unless noted: active = hit-call score of the fitted dose curve at least 0.9, where 1 is the maximum; inactive = score below 0.9.

Chain of human Thyroid Receptor alpha (THRa1), THRA (gene 7067) (P10827 whole entry, looked up, the tested form may be a part): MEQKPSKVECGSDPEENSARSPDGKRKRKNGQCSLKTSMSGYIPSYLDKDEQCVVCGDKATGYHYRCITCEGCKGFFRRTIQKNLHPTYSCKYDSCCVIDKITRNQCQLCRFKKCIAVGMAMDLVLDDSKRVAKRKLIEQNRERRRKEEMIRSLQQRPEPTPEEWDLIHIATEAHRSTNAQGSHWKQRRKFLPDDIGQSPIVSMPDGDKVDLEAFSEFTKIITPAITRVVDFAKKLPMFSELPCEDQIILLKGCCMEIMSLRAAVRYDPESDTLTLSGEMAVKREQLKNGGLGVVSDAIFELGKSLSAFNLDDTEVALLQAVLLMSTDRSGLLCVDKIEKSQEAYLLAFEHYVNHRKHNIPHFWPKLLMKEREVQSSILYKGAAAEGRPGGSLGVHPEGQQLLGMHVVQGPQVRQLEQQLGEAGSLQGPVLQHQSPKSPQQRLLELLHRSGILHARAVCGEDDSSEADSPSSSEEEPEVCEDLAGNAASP
Chain of human RAR-related Orphan Receptor gamma (RORg), RORC (gene 6097) (P51449 whole entry, looked up, the tested form may be a part): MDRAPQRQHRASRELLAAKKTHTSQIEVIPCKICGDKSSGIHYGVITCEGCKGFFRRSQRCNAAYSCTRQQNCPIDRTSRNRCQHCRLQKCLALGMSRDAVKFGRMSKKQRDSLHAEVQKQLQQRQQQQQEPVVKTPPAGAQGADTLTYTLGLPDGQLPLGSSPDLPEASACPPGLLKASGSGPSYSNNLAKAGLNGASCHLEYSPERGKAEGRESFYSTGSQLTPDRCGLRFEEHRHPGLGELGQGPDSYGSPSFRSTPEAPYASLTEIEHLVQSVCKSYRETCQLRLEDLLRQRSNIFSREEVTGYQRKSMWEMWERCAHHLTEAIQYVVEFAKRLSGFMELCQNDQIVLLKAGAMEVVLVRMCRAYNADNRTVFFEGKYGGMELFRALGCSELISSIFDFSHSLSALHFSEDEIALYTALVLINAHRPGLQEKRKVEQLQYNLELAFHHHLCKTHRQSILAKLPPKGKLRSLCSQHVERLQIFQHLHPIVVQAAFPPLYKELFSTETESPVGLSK
Chain of E-selectin (Homo sapiens) (P16581 whole entry, looked up): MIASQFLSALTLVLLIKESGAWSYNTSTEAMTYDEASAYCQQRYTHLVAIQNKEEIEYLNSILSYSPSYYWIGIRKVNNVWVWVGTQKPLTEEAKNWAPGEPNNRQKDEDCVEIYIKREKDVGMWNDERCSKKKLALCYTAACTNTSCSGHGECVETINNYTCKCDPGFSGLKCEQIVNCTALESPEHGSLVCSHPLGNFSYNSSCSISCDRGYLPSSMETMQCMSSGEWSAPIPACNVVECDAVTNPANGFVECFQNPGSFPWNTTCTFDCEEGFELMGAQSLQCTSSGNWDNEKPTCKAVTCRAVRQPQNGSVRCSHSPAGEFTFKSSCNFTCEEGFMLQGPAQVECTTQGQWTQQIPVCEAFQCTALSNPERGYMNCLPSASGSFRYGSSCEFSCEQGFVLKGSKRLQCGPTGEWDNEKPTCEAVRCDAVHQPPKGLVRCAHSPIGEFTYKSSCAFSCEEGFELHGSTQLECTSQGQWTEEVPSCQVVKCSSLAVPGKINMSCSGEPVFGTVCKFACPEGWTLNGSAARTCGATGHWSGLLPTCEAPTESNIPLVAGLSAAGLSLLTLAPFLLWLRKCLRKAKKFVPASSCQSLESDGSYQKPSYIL
Chain of human Retinoid X Receptor beta (RXRb), RXRB (gene 6257) (P28702 whole entry, looked up, the tested form may be a part): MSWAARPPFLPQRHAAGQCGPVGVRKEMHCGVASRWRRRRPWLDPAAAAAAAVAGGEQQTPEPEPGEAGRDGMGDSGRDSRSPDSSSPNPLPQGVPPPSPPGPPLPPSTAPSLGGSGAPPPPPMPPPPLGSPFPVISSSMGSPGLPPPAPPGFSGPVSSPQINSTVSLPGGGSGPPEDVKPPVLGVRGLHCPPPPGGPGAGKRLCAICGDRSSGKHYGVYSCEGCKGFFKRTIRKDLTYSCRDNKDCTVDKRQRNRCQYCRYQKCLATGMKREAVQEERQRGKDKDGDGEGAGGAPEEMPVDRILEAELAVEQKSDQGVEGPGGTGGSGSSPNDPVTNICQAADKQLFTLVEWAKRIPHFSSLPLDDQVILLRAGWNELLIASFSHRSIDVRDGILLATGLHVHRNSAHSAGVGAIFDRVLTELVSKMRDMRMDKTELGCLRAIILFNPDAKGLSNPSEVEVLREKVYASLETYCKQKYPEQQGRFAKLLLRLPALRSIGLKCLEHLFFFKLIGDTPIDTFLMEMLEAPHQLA
Chain of Peroxisome proliferator-activated receptor gamma (Homo sapiens) (P37231 whole entry, looked up, the tested form may be a part): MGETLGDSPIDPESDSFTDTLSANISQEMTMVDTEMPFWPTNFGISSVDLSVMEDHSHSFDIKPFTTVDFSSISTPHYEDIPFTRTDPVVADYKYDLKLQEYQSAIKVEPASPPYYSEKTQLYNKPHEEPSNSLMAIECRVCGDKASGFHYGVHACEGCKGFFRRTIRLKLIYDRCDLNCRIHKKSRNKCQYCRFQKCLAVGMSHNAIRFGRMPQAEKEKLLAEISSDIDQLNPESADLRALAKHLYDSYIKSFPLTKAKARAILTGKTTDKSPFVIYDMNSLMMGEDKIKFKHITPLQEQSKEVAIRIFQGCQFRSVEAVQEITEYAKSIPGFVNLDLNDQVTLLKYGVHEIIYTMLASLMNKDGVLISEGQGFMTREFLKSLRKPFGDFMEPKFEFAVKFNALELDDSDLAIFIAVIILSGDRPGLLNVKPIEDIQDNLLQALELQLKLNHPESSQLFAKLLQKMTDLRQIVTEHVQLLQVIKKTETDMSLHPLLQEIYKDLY
Chain of Nuclear receptor subfamily 1 group I member 2 (Homo sapiens) (O75469 whole entry, looked up, the tested form may be a part): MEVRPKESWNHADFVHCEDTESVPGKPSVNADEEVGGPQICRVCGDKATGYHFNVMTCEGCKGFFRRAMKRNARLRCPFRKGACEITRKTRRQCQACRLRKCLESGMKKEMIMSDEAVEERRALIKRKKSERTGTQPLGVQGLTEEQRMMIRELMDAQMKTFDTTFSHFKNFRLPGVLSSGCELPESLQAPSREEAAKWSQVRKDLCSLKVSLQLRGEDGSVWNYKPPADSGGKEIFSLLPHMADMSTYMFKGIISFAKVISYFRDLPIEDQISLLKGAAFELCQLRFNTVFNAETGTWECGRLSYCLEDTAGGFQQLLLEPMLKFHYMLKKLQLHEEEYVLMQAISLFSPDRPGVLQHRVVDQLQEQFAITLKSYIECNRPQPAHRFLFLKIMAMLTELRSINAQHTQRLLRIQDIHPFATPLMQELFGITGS
Chain of human Peroxisome Proliferator-activated Receptor delta (PPARd), PPARD (gene 5467) (Q03181 whole entry, looked up, the tested form may be a part): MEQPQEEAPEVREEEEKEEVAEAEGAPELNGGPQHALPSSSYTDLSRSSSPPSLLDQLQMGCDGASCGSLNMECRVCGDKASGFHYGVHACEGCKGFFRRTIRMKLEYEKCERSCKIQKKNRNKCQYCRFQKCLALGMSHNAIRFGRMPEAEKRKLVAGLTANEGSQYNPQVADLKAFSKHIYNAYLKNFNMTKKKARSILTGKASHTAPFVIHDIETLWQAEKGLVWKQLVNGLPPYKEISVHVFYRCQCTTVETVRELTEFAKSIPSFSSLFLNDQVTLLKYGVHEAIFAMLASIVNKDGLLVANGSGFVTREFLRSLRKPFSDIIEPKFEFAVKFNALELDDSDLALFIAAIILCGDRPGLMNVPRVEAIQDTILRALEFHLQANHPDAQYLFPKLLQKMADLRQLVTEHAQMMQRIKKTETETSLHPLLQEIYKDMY
Chain of human Retinoic Acid Receptor gamma (RARg), RARG (gene 5916) (P13631 whole entry, looked up, the tested form may be a part): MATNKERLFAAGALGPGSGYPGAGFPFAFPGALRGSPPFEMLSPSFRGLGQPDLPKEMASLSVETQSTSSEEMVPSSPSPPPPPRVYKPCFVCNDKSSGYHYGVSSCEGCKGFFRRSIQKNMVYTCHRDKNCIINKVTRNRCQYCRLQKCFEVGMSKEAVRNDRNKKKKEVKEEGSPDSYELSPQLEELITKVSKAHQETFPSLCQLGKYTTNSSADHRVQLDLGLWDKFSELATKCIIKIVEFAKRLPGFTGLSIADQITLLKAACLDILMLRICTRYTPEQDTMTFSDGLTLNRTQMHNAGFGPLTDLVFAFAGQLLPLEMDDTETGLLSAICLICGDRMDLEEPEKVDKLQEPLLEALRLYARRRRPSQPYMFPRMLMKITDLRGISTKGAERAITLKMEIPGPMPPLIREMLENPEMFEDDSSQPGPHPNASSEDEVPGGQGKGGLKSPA

In the case of `CCN(CC)C(=O)C(C)Oc1cccc2ccccc12` (configuration not stated), the outcome in test [1], in test [3], in [4], in test [8], in [9] and in test [10] was inactive. Further, the molecule was called inactive in test [11], in [12], in test [13], in [14] and in test [15]. Besides, the AC50 in test [2] is 10.8 µM (active); in test [5] it was 6.69 µM (active); in [6], 50 µM (active); in test [7], 0.503 µM (active).
For `OC(c1ccc(Cl)cc1)(c1ccc(Cl)cc1)C(Cl)(Cl)Cl`, the AC50 is 14.1 µM (active) in test [1]; 29.8 µM (active) in [2]; 29 µM (active) in test [4]; 11.6 µM (active) in [5]; 13.8 µM (active) in test [12]; 15.1 µM (active) in test [13]. The AC50 in test [15] is 13.8 µM (active). Besides, the molecule was classed as inactive in test [16], in test [6], in [7], in test [10] and in test [11].
For `COCC(C)N(C(=O)CCl)c1c(C)csc1C` (configuration not stated), the result in [1], in test [2], in [17], in test [4], in test [5] and in test [7] was inactive. Moreover, the outcome in [9], in test [18], in test [12], in [13] and in test [15] was inactive. Further, the AC50 in test [6] is 3.79 µM (active).
As to `Clc1cccc(C(Cl)(Cl)Cl)n1`, the result in test [1], in test [2], in [17], in test [4], in test [5] and in test [6] was inactive. Further, the call in test [7], in test [9], in test [10], in test [11], in test [18] and in [12] was inactive. Further, the outcome in test [13] and in [15] was inactive.
Consider `CC1(C)C(C(=O)OC(C#N)c2cccc(Oc3ccccc3)c2)C1(C)C` (configuration not stated), for which the outcome in [1], in [2], in test [3], in test [4], in [19] and in [20] was inactive. The molecule was classed as inactive in [11], in [18], in test [12], in [13] and in test [15]. Besides, the AC50 is 13.7 µM (active) in [16], 7.92 µM (active) in [5], 16.9 µM (active) in test [6] and 9.21 µM (active) in [7].
In the case of `CCNP(=S)(OC)O/C(C)=C/C(=O)OC(C)C` (configuration not stated), the result in test [1], in test [2], in [4], in [19], in test [5] and in test [7] was inactive. Moreover, the call in [20], in test [9], in test [11], in [12], in [13] and in test [15] was inactive. The AC50 was 22.1 µM (active) in test [16] and 29.6 µM (active) in test [6].

The values above are taken from PubChem BioAssay (EPA / NIEHS).
